Only a selection was taken, and hits are over-represented in it overall.
Artemis endo inh = inhibitors of human Artemis endonuclease activity; Q96SD1; inhibition, % at 10 µM; recombinant Artemis, quenched FAM hairpin cleavage fluorescence; 0.78% of 30,000 active;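 active means at 10 µM dose, at least 30% inhibition, measured as corrected fluorescence normalized to stimulator and neutral control wells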
Target sequence (Q96SD1 whole entry, looked up): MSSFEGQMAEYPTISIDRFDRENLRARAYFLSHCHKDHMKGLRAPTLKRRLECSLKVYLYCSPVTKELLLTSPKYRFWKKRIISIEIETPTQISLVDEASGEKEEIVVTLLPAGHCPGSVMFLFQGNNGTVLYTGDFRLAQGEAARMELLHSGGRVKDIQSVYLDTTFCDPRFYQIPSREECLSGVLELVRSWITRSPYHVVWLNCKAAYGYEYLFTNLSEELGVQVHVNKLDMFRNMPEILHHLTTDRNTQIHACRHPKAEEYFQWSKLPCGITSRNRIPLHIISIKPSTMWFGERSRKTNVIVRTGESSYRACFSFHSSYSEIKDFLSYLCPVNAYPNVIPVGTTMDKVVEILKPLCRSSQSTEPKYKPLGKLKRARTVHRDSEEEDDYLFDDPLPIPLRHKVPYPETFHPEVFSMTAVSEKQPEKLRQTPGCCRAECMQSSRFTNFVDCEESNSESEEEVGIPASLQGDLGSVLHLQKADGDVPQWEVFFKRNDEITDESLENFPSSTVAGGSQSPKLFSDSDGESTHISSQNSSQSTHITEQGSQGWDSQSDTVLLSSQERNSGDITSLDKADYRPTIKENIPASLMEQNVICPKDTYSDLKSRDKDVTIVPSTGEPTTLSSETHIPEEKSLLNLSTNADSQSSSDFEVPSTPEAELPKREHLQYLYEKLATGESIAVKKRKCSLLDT
A number is an active result; - = inactive.

SMILES	Artemis endo inh
O=C(Nc1ccc(Cl)cn1)c1ccc(-c2ccc(Cl)c(Cl)c2)o1	-
Cc1ccc(O)c(C2=NOC(O)(C(F)(F)F)C2)c1 (stereo not given)	-
COc1ccc2[nH]c3c(NCCN(C(C)C)C(C)C)ncnc3c2c1	-
COC(=O)c1c(C)[nH]c(C(=O)CSc2ccc(Cl)cc2)c1C	-
Cc1cc(C)n(-c2nc(Nc3ccccc3C(F)(F)F)nc(-n3nc(C)cc3C)n2)n1	57.0
Cc1ccc(C)c(S(=O)(=O)Nc2ccc3scnc3c2)c1	-
O=C(O)C(=O)/C(=C\c1cccc2ccccc12)c1ccc2ccccc2n1	30
COc1ccc(CCNC(=O)Cc2cc(OCc3ccccc3)c(OC)cc2[N+](=O)[O-])cc1OC	-
CC(=O)NC1=C(C#N)C(c2ccccc2)c2c(ccc3ccccc23)O1 (stereo not given)	-
CCOc1ccc(/C=N/NC(=O)COc2ccccc2-c2ccccc2)cc1	-
O=C1CCCN1CC(CN1CCOCC1)Sc1nc2ccccc2c(=O)n1-c1ccccc1 (stereo not given)	33.2
Cc1nn(-c2ccc(F)cc2)c(C)c1NS(=O)(=O)c1ccc(Cl)cc1	-
O=c1c2ccccc2nc(SCc2cn3ccsc3n2)n1-c1ccc(F)cc1	-
CCCCC(=O)Nc1ccc(N2CCCC2)cc1	44.3
Nc1cc(N)nc(SCC(=O)Nc2ccc(Br)cc2Cl)n1	-
CCCCCCCCCCNC(=O)C(=O)Nc1ccccn1	-
CC(C)Cn1c(=O)c2c(c3ccccc31)OC(C)C(=O)N2 (stereo not given)	-
COC(=O)c1ccc(CSc2nc3ccc(C)cc3[nH]2)o1	-
c1ccc(-c2nc3c(ccc4ccccc43)[nH]2)nc1	44
O=C1c2ccccc2C(=O)c2c1cccc2N1CCOCC1	-
N#Cc1c(NC(=O)CSc2ccccn2)oc(-c2ccccc2)c1-c1ccccc1	-
CC(NC(=O)CSc1nnc(-c2cccc(S(=O)(=O)N3CCCCC3)c2)o1)C12CC3CC(CC(C3)C1)C2 (stereo not given)	-
O=C1/C(=C\c2ccco2)SC(=S)N1Cc1ccccc1	-
Cc1cccc(Nc2ncc3c(n2)CC(c2ccco2)CC3=O)c1 (stereo not given)	-
O=C(Nc1ccccc1C(=O)NC(Cc1ccccc1)C(=O)NC1CCCCCC1)c1ccccc1 (stereo not given)	-
SMILES	Artemis endo inh
O=c1[nH]c(-c2ccccn2)nc2ccccc12	-
CCOC(=O)c1ccc(NC(=O)COc2ccc(S(=O)(=O)NC(C)(C)C)cc2)cc1	-
CC(C)c1nc2sc3c(SCC(=O)NCc4ccco4)ncnc3c2c2c1CCC2	-
CCC(=O)Nc1ccc(N2CCN(Cc3ccccc3)CC2)cc1	-
COc1ccc(-c2ccc(C#N)c(SCC(=O)Nc3sc4c(c3C#N)CCC4)n2)cc1	-
NC(=O)C1(N2CCCCC2)CCN(C(=O)CSc2nc3ccccc3s2)CC1	-
Cc1cccc(C)c1OCC(=O)N/N=C/c1ccc2c(c1)OCO2	-
CCNC(=O)c1cc2c(=O)n3cccc(C)c3nc2n(Cc2ccc(C)cc2)c1=N	-
Cc1cccc(CN2C(=O)CCSc3ccc(Cl)cc32)c1	-
COc1cccc(/C=N/NC(=O)CSc2nnc(C)n2-c2ccccc2)c1OC	-
Cc1nc2ccccc2nc1N1CCOCC1	-
Clc1ccc(Cl)c(OCc2cc(-c3ccccc3Cl)on2)c1	-
O=C(Nc1ccccc1)Nc1ccc(S(=O)(=O)N2CCCCC2)cc1	-
C=CCn1cnc2scc(-c3ccc(C)cc3)c2c1=O	-
COc1cccc(C(=O)Nc2ccc(NC(=O)C(C)(C)C)cn2)c1	-
COc1ccc(N2CCN(C(c3cc(OC)ccc3OC)c3nnnn3CC3CCCO3)CC2)cc1 (stereo not given)	-
O=C1C(N2CCOCC2)=C(n2nnc3ccccc32)C(=O)c2ccccc21	36
CCCc1nc2ccccc2c(=O)n1/N=C/c1ccc(O)cc1O	-
Cc1cc(C)n(-c2nc(NC(C)(C)C)nc(NC(C)(C)C)n2)n1	-
Cc1cc(Cl)ccc1OCCCC(=O)NO	63.1
CC(=O)NC1(c2ccc(F)cc2)CCN(C(=O)Nc2ccc(F)cc2F)CC1	-
COc1ccc(C2/C(=C(\O)c3cc(C)ccc3C)C(=O)C(=O)N2CCN(C)C)cc1OC (stereo not given)	-
CCOc1cccc(C(=O)NC(=S)Nc2ccc(N3CCCC3)cc2)c1	42.9
O=C(CSc1nnc(-c2ccccc2)n1Cc1ccco1)NCc1ccc2c(c1)OCO2	-
COc1cccc(-c2cn3nc4c(nc3n2)CCCC4)c1	35.6
SMILES	Artemis endo inh
CCNC(=O)CSc1ncnc2sccc12	-
C=CCSC1=N/C(=C\C=C\c2ccco2)C(=O)S1	-
Clc1ccc(-c2cn3nc4c(nc3n2)CCCC4)cc1	37.1
COC(=O)c1[nH]c(=O)c2ccccc2c1O	-
C=CCn1c(SCC(=O)Nc2sccc2C#N)nc2sc(C)c(C)c2c1=O	-
Brc1ccc(-c2cn3nc4c(nc3n2)CCCC4)cc1	31
Cc1ccc(C2C(C#N)=C(N)Oc3n[nH]c(-c4cccs4)c32)cc1 (stereo not given)	-
COc1cccc(C(C(=O)NC2CCCC2)N(Cc2ccc(C)cc2)C(=O)c2ccco2)c1OC (stereo not given)	-
CCn1c(SCC(=O)Nc2oc(-c3ccccc3)c(-c3ccccc3)c2C#N)nnc1-c1ccncc1	31
O=C(Nc1ccc(N2CCCC2)cc1)C(c1ccccc1)c1ccccc1	51.7
C=CCSc1nnc(NC(=O)CSc2nc3ccccc3o2)s1	-
CCOc1ccc(-c2nnn(CC(=O)N3CCCC3)n2)cc1OCC	-
CC(C)N(CCNC(=O)C1CCC(=O)N1Cc1ccc(F)cc1)Cc1ccccc1 (stereo not given)	-
O=C(NNc1c2ccccc2nc2ccccc12)c1ccc(O)cc1O	38
COc1ccc(-n2c(SCC#N)nc3ccccc3c2=O)cc1	-
CCS(=O)(=O)NCCc1cc2ccc(C)cc2[nH]c1=O	-
O=C(COc1ccccc1C(=O)N/N=C\c1ccc(O)c(O)c1)N/N=C/c1ccc(O)c(O)c1	66.2
O=C(CN(C1CCCCC1)C1CCCCC1)N1CCc2ccccc2C1	-
O=C(N/N=C/C=C/c1ccccc1)c1cc2c(ccc3ccccc32)o1	-
Brc1ccc(-c2cnnc(N3CCCC3)n2)cc1	-
COc1ccc(-c2csc(/C(C#N)=C(\O)CSc3nccn3C)n2)cc1OC	-
Cn1c(-c2ccccc2)cc2c3no[n+]([O-])c3ccc21	-
CCC(=O)N1CCN(c2ccc(NC(=S)NC(=O)c3cccc([N+](=O)[O-])c3)cc2)CC1	-
O=C1NC(=O)/C(=C\c2ccccc2Oc2ccc(F)c(F)c2)S1	34
O=S1(=O)C=CC(N2CCOCC2)C1 (stereo not given)	-
SMILES	Artemis endo inh
COc1ccccc1C(=O)Nc1ccc(N2CCCCC2)cc1	-
CNCc1ccccc1Sc1ccc(OC)c(OC)c1	-
O=C1c2ccccc2C(=O)N1CC1=CCS(=O)(=O)C1	-
CCOC(=O)C(=O)Nc1nnc(CCc2ccccc2)s1	-
N#Cc1c(NC(=O)CSc2nnc(-c3ccco3)n2-c2ccccc2)sc2c1CCC2	36
c1ccc(-c2cn3c(n2)CCC3)cc1	-
COc1cccc(CN(C(=O)c2ccco2)C(C(=O)NC2CCCC2)c2cccnc2)c1 (stereo not given)	-
O=C1C(Nc2ccccc2)=C(N2CCCCC2)C(=O)c2ccccc21	39
N#Cc1sc2nc3c(c(-c4ccco4)c2c1N)CCCC3	-
O=C(Nc1ncc2c(n1)CC(c1ccco1)CC2=O)c1ccccc1 (stereo not given)	-
O=C(N1CCOCC1)N(CCN1CCOCC1)Cc1cccc(Cl)c1	-

Assay outcomes as filed in PubChem BioAssay.
